Assay [1] can be described thus: Nuclear factor erythroid 2-related factor 2/antioxidant responsive element (Nrf2/ARE) small molecule agonists: qHTS cell viability counter screen in human keratinocytes (AID 1919968; active = well fitted curve in the direction sought with a large enough effect in the repeat runs; an effect the other way counts as inactive or inconclusive; note: nearly all actives have a fitted effect of over 55% in size; note: potency is the fitted concentration of half-maximal effect). An outline of the steps:
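Cells of the KeratinoSens line were plated at 1,500 per well and left for 5 h before compound transfer from DMSO stocks. After a 23 h incubation (37 C, 5% CO2), CellTiter-Fluor was added. Signal was taken as fluorescence intensity 1 h later.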
For orientation: Quantitative high-throughput screening tests each substance at several concentrations.

Assay [2] can be described thus: Nuclear factor erythroid 2-related factor 2/antioxidant responsive element (Nrf2/ARE) small molecule agonists: luciferase reporter gene qHTS assay in human keratinocytes (AID 1919969). Note: nearly all actives have a fitted effect of over 35% in size. Note: potency is the fitted concentration of half-maximal effect.
Assay [3] deals with Gonadotropin-releasing hormone receptor (Homo sapiens) (UniProt P30968). Description: Human gonadotropin-releasing hormone receptor (GnRHR) small molecule agonists, calcium flux assay in GnRHR-HEK293 cells (AID 1920063). Note: nearly all actives have a fitted effect of over 35% in size. An outline of the steps: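 Compounds dissolved in DMSO are pin-transferred onto dye-loaded GnRHR-HEK293 cells, which were seeded 18 h before at 37 C/5% CO2. Calcium signal is read as fluorescence intensity at 1 s intervals for 3 min.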
Gonadotropin-releasing hormone receptor (Homo sapiens), sequence (P30968 whole entry, looked up): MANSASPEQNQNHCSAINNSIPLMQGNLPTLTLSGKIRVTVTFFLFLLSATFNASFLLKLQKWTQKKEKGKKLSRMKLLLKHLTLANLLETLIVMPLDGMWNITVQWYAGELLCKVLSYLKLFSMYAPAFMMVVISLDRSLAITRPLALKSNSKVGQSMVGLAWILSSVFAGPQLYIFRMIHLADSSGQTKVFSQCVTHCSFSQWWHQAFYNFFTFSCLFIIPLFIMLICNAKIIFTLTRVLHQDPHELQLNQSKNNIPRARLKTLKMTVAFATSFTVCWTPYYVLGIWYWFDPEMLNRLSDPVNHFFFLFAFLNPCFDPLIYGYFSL

In assay [4] the target is KiSS-1 receptor (Homo sapiens) (UniProt Q969F8). Description: Human kisspeptin (KISS1R) small molecule agonists, calcium flux assay in KISS1R-HEK293 cells (AID 1920064; active = well fitted curve in the direction sought with a large enough effect in the repeat runs; an effect the other way counts as inactive or inconclusive). An outline of the steps:
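Cell line: HEK293, stable human KISS1R. Dye loading 1 h at 37 C after 18 h culture. Read: kinetic fluorescence, 480/540 nm, 3 min at 1 s intervals.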
On the technique in general: Calcium flux is commonly read through the fluorescence of an indicator in the cells.

Assay [5] in a line: G protein-coupled receptor (GPCR) small molecule agonists, calcium flux assay: HEK293 wild type cell line counter screen (AID 1920065). An outline of the steps:
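Tox21 10K compounds, 15 concentrations each in triplicate, pin-transferred in DMSO onto dye-loaded cells; kinetic read at 480/540 nm for 3 min, 1 s intervals.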

The nature of assay [6]: p53 small molecule agonists, cell-based qHTS assay with human liver microsomes (AID 1963577).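 Note: p53 response element beta-lactamase reporter cells with liver microsomes plus NADPH.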 An outline of the steps: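 p53RE-bla cells; 5 h settle, 37 C/5% CO2; cpd + HLM 0.5 mg/mL + NADPH 0.5 mg/mL (final); 16 h 37 C; LiveBLAzer 2 h RT dark; fluorescence readout.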
The nature of assay [7]: p53 small molecule agonists, cell-based qHTS assay with rat liver microsomes (AID 1963578). An outline of the steps:
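Rat liver microsome activation: microsomes 0.5 mg/mL, NADPH 0.5 mg/mL final; p53RE-bla cells, 16 h 37 C; LiveBLAzer readout, 2 h RT dark.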

Assay [8] is described as follows: p53 small molecule agonists, cell-based qHTS assay with human liver microsomes: qHTS cell viability counter screen (AID 1963579). Note: nearly all actives have a fitted effect of over 45% in size. An outline of the steps:
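Luminescent CellTiter-Glo read-out, 30 min at room temperature, gauged cytotoxicity in p53RE-bla cells exposed 16 h at 37 C to DMSO-dissolved compounds with metabolic activation by human liver microsomes and NADPH, each 0.5 mg/mL final.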

The nature of assay [9]: p53 small molecule agonists, cell-based qHTS assay with rat liver microsomes: qHTS cell viability counter screen (AID 1963580). Note: nearly all actives have a fitted effect of over 45% in size. An outline of the steps: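 Counter screen for cytotoxicity under metabolic activation: rat liver microsomes and NADPH, 0.5 mg/mL final each, added with compounds to p53RE-bla HCT-116 cells; 16 h at 37 C, then ATP luminescence read.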
A short description of assay [10]: p53 small molecule agonists, cell-based qHTS assay: qHTS cell viability counter screen (AID 1963581). Note: nearly all actives have a fitted effect of over 45% in size. An outline of the steps:
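ATP content measured by luminescence in HCT-116 p53RE-bla cells treated 16 h at 37 C, same wells as the reporter screen.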

Assay [11] is described as follows: p53 small molecule agonists, cell-based qHTS assay (AID 1963582; active = well fitted activation curve with a large enough effect in the signal ratio in the repeat runs, not every such curve was filed as active; the % refers to the signal ratio). An outline of the steps:
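16 h compound exposure (37 C) of p53 response element–bla cells, preceded by 5 h recovery at 37 C/5% CO2; read-out via LiveBLAzer B/G FRET substrate, 2 h RT, fluorescence intensity.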

Assay [12] concerns the target 5-hydroxytryptamine receptor 2A (Homo sapiens) (UniProt P28223). Description: 5-hydroxytryptamine receptor 2A (HTR2A) small molecule agonists, cell-based qHTS assay (AID 1963587). Note: nearly all actives have a fitted effect of over 30% in size. An outline of the steps: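 HTR2A-CHO cells, plated 18 h at 37 C/5% CO2, dye-loaded 1 h at 37 C; compounds in DMSO added by pin tool (agonist mode). Intracellular calcium flux read as kinetic fluorescence on FDSS over 2 min at 1 s intervals.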

Assay [13] has as its target Muscarinic acetylcholine receptor M1 (Homo sapiens) (UniProt P11229). Description: Cholinergic receptor muscarinic 1 (CHRM1) small molecule antagonists, cell-based qHTS assay (AID 1963588). Note: nearly all actives have a fitted effect of over 40% in size. An outline of the steps: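 Compounds were tested at 15 concentrations in three independent runs. Dye-loaded CHRM1-CHO cells were exposed 5 min at room temperature before stimulation by acetylcholine added at 50nM. Intracellular calcium was read kinetically on FDSS for 3 min.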

Assay [14] shares this target. Description: Cholinergic receptor muscarinic 1 (CHRM1) small molecule agonists, cell-based qHTS assay (AID 1963589). Note: nearly all actives have a fitted effect of over 35% in size. An outline of the steps: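 Homogeneous fluorescence calcium flux, agonist mode. Human M1-expressing CHO cells; compound dosed at 15 concentrations, three independent runs; signal sampled every 1 sec.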
A short description of assay [15]: cAMP Responsive Elements (CRE) small molecule agonists, cell-based qHTS assay (AID 1963590). An outline of the steps: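 HEK 293T cells stably bearing CRE-bla were plated at 2,000 cells per well and rested 18 h. Compounds, positive controls or DMSO were added for 3 h at 37 C. LiveBLAzer B/G substrate was then loaded for 2 h at room temperature.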
A short description of assay [16]: cAMP Responsive Elements (CRE) small molecule antagonists, cell-based qHTS assay (AID 1963591; active = well fitted inhibition curve with a large enough effect in the signal ratio in the repeat runs, not every such curve was filed as active; the % refers to the signal ratio). An outline of the steps:
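First, CRE-bla HEK293T cells settled 18 h at 37 C. Next, compound and 0.25 uM final NKH477 were applied for 3 h. Last, LiveBLAzer B/G substrate was loaded for 2 h at room temperature.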

For assay [17], the target named is Beta-2 adrenergic receptor (Homo sapiens) (UniProt P07550). Description: Adrenergic beta2 receptor (ADRB2) small molecule antagonists, cell-based qHTS assay (AID 1963592). Note: series mostly up to about 92 µM; nearly all actives have a fitted effect of over 50% in size. An outline of the steps:
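Assay format: CHO-ADRB2 cells, 18-20hr seeding at 37C/5% CO2, then compound plus 1nM isoproterenol agonist mix for 0.5hr RT. Homogeneous time-resolved fluorescence cAMP detection after 1hr, expressed as 665/615 nm ratio.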

Assay [18] concerns the target D(2) dopamine receptor (Homo sapiens) (UniProt P14416). Kind of assay: Dopamine D2 receptor (DRD2) small molecule agonists, cell-based qHTS assay (AID 1963594). Note: nearly all actives have a fitted effect of over 35% in size. An outline of the steps:
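HEK293 cells stably expressing DRD2 were cultured 24 h at 37 C, then given Ro20-1724 (0.1 mM final) and compounds for 10 min at room temperature. NKH477 (200nM) was then added for 30 min. cAMP was read by HTRF.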

The target is the same in assay [19]. Description: Dopamine D2 receptor (DRD2) small molecule antagonists, cell-based qHTS assay (AID 1963595; active = well fitted inhibition curve with a large enough effect in the signal ratio in the repeat runs, with a control signal flat; the % refers to the signal ratio). An outline of the steps: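 HEK293 cells stably expressing DRD2 were preincubated with 0.1 mM Ro20-1724, then with compound for 10 min at room temperature. Cells were stimulated with 200 nM NKH477 plus 12 nM quinpirole for 30 min, and cAMP was read by HTRF.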

Assay [20] concerns the target 5-hydroxytryptamine receptor 2A (Homo sapiens) (UniProt P28223). Kind of assay: 5-hydroxytryptamine receptor 2A (HTR2A) small molecule antagonists, cell-based qHTS assay (AID 1963586). Note: nearly all actives have a fitted effect of over 45% in size. An outline of the steps:
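CHO cells stably expressing human HTR2A were plated for 18 h at 37 C, then loaded with calcium dye for 1 h. Compounds were preincubated 5 min at room temperature before DOI (4 nM solution) was added. Kinetic fluorescence was read for 3 min.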

Structures are written as SMILES. Several values for one entry are separate records, joined by “and”; a condition that tells them apart may be missing. Equal values may be shown once. Results filed as inconclusive are left out. Some structures have more than one record in an assay (separate samples or runs), and their calls can disagree. Activity calls are given as the source filed them. Unless noted, calls come from the whole dose curve.

Seven compounds from PubChem BioAssay (Tox21) can be followed below.

KiSS-1 receptor (Homo sapiens), sequence (Q969F8 whole entry, looked up): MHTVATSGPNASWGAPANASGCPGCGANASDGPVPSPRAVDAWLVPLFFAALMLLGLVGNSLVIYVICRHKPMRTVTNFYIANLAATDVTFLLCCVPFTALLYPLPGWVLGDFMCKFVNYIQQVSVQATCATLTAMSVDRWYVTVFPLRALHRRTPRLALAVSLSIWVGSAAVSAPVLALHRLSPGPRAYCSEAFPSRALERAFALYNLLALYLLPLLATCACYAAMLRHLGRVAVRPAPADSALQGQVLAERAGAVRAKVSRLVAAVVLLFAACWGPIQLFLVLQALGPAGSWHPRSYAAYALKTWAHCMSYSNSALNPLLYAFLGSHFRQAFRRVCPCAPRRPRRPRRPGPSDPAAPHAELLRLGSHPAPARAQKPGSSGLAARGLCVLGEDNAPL
Muscarinic acetylcholine receptor M1 (Homo sapiens), sequence (P11229 whole entry, looked up): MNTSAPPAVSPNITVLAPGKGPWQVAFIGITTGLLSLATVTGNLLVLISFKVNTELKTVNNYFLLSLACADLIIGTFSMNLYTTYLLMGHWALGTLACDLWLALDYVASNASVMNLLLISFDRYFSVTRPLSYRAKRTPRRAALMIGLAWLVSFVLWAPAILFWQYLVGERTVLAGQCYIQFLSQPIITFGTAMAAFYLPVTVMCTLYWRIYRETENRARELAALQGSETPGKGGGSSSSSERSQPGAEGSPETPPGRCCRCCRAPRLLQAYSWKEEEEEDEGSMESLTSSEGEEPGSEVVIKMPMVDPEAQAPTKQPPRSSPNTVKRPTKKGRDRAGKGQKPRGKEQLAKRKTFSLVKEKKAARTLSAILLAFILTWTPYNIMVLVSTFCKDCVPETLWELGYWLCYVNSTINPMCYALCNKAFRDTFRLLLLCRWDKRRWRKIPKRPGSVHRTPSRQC
5-hydroxytryptamine receptor 2A (Homo sapiens), sequence (P28223 whole entry, looked up): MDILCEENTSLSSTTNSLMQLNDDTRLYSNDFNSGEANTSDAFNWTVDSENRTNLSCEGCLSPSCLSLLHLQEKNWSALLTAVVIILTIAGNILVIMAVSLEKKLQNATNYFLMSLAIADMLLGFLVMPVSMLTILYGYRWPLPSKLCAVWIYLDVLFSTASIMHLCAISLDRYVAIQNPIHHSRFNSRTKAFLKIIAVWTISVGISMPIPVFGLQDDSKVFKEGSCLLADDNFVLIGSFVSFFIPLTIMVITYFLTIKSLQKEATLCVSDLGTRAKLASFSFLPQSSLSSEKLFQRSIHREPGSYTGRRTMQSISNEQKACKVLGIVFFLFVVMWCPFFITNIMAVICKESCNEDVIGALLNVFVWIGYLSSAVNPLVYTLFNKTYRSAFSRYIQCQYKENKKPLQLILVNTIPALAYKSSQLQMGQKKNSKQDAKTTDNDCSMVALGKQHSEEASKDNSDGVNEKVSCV
D(2) dopamine receptor (Homo sapiens), sequence (P14416 whole entry, looked up): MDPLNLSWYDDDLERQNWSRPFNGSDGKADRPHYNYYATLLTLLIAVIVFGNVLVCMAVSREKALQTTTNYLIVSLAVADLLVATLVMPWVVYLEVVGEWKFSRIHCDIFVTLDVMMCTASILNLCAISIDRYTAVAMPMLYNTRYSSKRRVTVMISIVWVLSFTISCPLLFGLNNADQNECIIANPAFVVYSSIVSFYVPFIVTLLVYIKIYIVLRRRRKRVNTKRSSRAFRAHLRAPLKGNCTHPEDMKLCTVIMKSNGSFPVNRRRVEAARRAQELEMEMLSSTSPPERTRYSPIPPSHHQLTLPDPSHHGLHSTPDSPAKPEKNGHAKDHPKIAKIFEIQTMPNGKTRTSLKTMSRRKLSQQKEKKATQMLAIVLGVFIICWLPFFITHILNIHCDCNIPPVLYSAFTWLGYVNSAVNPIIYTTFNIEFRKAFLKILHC
Beta-2 adrenergic receptor (Homo sapiens), sequence (P07550 whole entry, looked up): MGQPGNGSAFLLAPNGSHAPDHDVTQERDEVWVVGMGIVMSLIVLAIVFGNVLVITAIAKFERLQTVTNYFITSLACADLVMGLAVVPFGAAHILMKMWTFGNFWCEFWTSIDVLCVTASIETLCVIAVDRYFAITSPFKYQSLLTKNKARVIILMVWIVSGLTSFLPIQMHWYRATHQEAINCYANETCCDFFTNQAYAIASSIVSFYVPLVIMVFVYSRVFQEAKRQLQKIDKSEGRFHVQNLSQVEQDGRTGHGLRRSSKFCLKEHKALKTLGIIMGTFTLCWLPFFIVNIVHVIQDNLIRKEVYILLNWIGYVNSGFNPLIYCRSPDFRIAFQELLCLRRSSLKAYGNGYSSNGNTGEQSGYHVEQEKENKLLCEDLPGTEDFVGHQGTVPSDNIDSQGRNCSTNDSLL

For the compound `O=Cc1ccc(Cl)cc1Cl`, the Potency entry in assay [1], in assay [2], in assay [3], in assay [4], in assay [5] and in assay [6] was “inactive” in each case. In addition, the Potency result in assay [7], in assay [8], in [9], in assay [10], in assay [11] and in assay [12] was “inactive” in each case. Moreover, the Potency result in [13], in assay [14], in assay [15], in [16], in [17] and in assay [18] was “inactive” each time. Also, the Potency result in assay [19] is “inactive”.
For the compound `CCCBr`, the Potency result in assay [1], in [2], in assay [3], in assay [4], in assay [5] and in assay [6] was “inactive” each time. Further, the Potency result in [7], in assay [8], in assay [9], in assay [10], in assay [20] and in assay [12] was “inactive” in each case. The Potency entry in assay [13], in [14], in [15], in [16], in [17] and in assay [18] was “inactive” throughout. Further, in [19], the Potency result is “inactive”.
As to `COC(=O)NC(=S)Nc1ccccc1NC(=S)NC(=O)OC`, the Potency result in assay [1], in [2], in assay [3], in [4], in assay [5] and in assay [6] was “inactive” each time. The Potency entry in assay [7], in assay [8], in assay [9], in assay [10], in assay [20] and in assay [12] was “inactive” in each case. In addition, the Potency result in assay [13], in [14], in assay [15], in assay [16], in assay [17] and in assay [18] was “inactive” in each case. Moreover, the Potency result in assay [19] was “inactive”.
On to `O=[N+]([O-])c1cccc(O)c1`, for which the Potency result in assay [1], in [2], in assay [3], in assay [4], in [5] and in assay [6] was “inactive” in each case. In addition, the Potency result in assay [7], in assay [8], in assay [9], in assay [10], in assay [20] and in assay [12] was “inactive” in each case. For the same compound, the Potency entry in assay [13], in [14], in assay [15], in [16], in assay [17] and in assay [19] was “inactive” each time.
In the case of `Cc1ccc(N=CN(C)C=Nc2ccc(C)cc2C)c(C)c1`, the Potency in assay [1] is 61.4 µM (active) and inactive. Moreover, the Potency result in assay [2], in [3], in assay [4], in [5], in assay [6] and in assay [7] was “inactive” in each case. Also, the Potency result in [8], in assay [9], in assay [10], in assay [11], in [15] and in assay [16] was “inactive” in each case. The Potency result in assay [17], in [18] and in assay [19] was “inactive” throughout.
Consider `COc1ccc(N)cc1`, for which the Potency result in [1], in assay [3], in [4], in assay [5], in [6] and in assay [7] was “inactive” throughout. Moreover, the Potency result in assay [8], in assay [9], in [10], in assay [20], in assay [12] and in assay [13] was “inactive” in each case. The Potency result in assay [14], in assay [15], in assay [16], in assay [17] and in assay [19] was “inactive” each time. Further, in assay [2], the Potency entry is “inactive and 68 µM (active)”.
For the compound `CS(=O)(=O)NC(=O)c1cc(Oc2ccc(C(F)(F)F)cc2Cl)ccc1[N+](=O)[O-]`, the Potency entry in assay [1], in assay [2], in assay [3], in assay [4], in assay [5] and in [6] was “inactive” in each case. The Potency result in assay [7], in assay [8], in assay [9], in [10], in assay [20] and in [12] was “inactive” throughout. Further, the Potency result in assay [13], in [14], in [15], in [16], in assay [17] and in assay [18] was “inactive” in each case. Further, the Potency result in assay [19] was “inactive”.
